# Measured values published in PubChem BioAssay (Tox21).
# Results filed as inconclusive are left out. Entries that show only a call come without a potency. Some structures have more than one record in an assay (separate samples or runs), and their calls can disagree. The source made the active and inactive calls. Unless noted, calls come from the whole dose curve.
# Columns and labels:
# [1] = qHTS assay for small molecule agonists of the p53 signaling pathway (AID 651631); note: nearly all actives have a fitted effect of over 15% in size; note: potency is the fitted concentration of half-maximal effect
# Outline: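 Beta-lactamase reporter activity under p53 response elements was quantified in HCT-116 cells by FRET fluorescence, following 16 h incubation with test compounds at 37 °C and 2 h substrate development at room temperature.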
# [2] = qHTS assay to identify small molecule agonists of the estrogen related receptor signaling pathway with the pleiotropic PPARgamma coactivator (PGC) from Tox21 10K library (AID 1224842; active = well fitted curve in the direction sought with a large enough effect in the repeat runs; an effect the other way counts as inactive or inconclusive; note: nearly all actives have a fitted effect of over 15% in size; note: potency is the fitted concentration of half-maximal effect)
# Outline: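 PGC/ERR reporter cell line, 2,000 cells per well, incubated 6 h at 37 C before 23 nL compound in DMSO was added. After 18 h at 37 C, One-Glo luminescence read following 30 min at room temperature.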
# [3] = Caspase-3/7 induction in HepG2 cells by small molecules, qHTS assay (AID 1346978; active = well fitted curve in the direction sought with a large enough effect in the repeat runs; an effect the other way counts as inactive or inconclusive; note: nearly all actives have a fitted effect of over 15% in size)
# Outline: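 Wild-type HepG2 cells, 2,000/well, settled 5 hr at 37 C and 5% CO2, then compound-treated for 17 hr; caspase-3/7 activity read by luminescent Caspase-Glo 3/7 after 30 min at room temperature.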
# [4] = target: Acetylcholinesterase (Homo sapiens) (UniProt P22303); experiment: Acetylcholinesterase (AChE) small molecule antagonists: colormetric cell-based qHTS assay (AID 1347395); note: nearly all actives have a fitted effect of over 30% in size; note: potency is the fitted concentration of half-maximal effect
# Sequence of Acetylcholinesterase (Homo sapiens) (P22303 whole entry, looked up): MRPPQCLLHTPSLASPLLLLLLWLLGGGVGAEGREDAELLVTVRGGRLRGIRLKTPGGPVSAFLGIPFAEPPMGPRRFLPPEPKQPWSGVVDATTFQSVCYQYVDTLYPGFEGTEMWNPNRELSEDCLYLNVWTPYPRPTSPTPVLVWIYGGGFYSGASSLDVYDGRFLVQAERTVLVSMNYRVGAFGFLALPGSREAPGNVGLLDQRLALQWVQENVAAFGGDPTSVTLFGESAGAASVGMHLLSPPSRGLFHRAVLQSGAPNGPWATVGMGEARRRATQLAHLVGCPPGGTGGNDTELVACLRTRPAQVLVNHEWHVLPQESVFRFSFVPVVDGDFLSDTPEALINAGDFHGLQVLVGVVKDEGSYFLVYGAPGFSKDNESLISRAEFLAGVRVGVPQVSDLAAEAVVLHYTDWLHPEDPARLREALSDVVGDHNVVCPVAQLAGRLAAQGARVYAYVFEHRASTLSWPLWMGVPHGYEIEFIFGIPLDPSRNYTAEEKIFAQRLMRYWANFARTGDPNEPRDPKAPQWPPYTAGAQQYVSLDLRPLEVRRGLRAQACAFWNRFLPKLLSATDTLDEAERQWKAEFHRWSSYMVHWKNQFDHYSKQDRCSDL
# Outline: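 After overnight attachment at 37 C, SH-SY5Y cells get 30 min compound exposure; detection cocktail (acetylthiocholine, DTNB) then incubates 90 min at 37 C, and absorbance reflects AChE-generated thiocholine.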
# [5] = target: Acetylcholinesterase (Homo sapiens) (UniProt P22303); experiment: Acetylcholinesterase (AChE) small molecule antagonists: enzyme-based qHTS assay (AID 1347397); settings: Potency: AChE enzyme activity inhibition; outcome: AChE enzyme activity inhibition; note: nearly all actives have a fitted effect of over 55% in size
# Outline: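 In this quantitative HTS, compounds from the Tox21 10K collection were preincubated 30 min at ambient temperature with recombinant human AChE dispensed at 50 mU/mL. Hydrolysis of acetylthiocholine was then followed for 10 min by DTNB colour development.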
# [6] = target: Acetylcholinesterase (Homo sapiens) (UniProt P22303); experiment: Acetylcholinesterase (AChE) small molecule antagonists: fluorescence cell-based qHTS assay (AID 1347398); settings: Potency: AChE activity; outcome: AChE activity; note: nearly all actives have a fitted effect of over 50% in size
# Outline: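 Cells (SH-SY5Y) attached overnight, were dosed with compound or DMSO vehicle for 30 min at 37 C, and then incubated 40 min at room temperature with acetylthiocholine and Thiolite Green; green fluorescence indexed AChE activity.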
# [7] = target: Acetylcholinesterase (Homo sapiens) (UniProt P22303); experiment: Acetylcholinesterase (AChE) small molecule antagonists: enzyme-based qHTS assay with human liver microsomes (AID 1347399); settings: Potency: qHTS inhibition; outcome: qHTS inhibition; note: nearly all actives have a fitted effect of over 60% in size
# Outline: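 Recombinant human AChE (50 mU/mL in the enzyme mix) and human liver microsomes (0.25 mg/mL final) were preincubated with compound and NADPH (0.25 mg/mL final) for 30 min at 37 C. Acetylthiocholine/DTNB was then added; thiocholine was read colorimetrically after 10 min at room temperature.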
# [8] = qHTS assay to identify small molecule antagonists of the estrogen related receptor (ERR) signaling pathway (AID 1224819; active = well fitted curve in the direction sought with a large enough effect in the repeat runs; an effect the other way counts as inactive or inconclusive; note: nearly all actives have a fitted effect of over 50% in size; note: potency is the fitted concentration of half-maximal effect)
# Outline: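 ERR reporter cells were plated at 2,000 cells/well and left 6 h at 37 C/5% CO2 before pin-tool transfer of compounds in DMSO. After 18 h at 37 C, One-Glo was added and luminescence was read 30 min later at room temperature.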
# [9] = qHTS assay to identify small molecule agonists of the estrogen related receptor (ERR) signaling pathway (AID 1224820; active = well fitted curve in the direction sought with a large enough effect in the repeat runs; an effect the other way counts as inactive or inconclusive)
# Outline: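 After 6 h plating (2,000 cells/well) and 18 h compound treatment at 37 C, ERR cells were lysed with One-Glo and luminescence read after 30 min at room temperature.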
# [10] = system: estrogen-related receptor alpha (ERRalpha) with PGC-1alpha coactivator, human; experiment: qHTS assay to identify small molecule antagonists of the estrogen related receptor signaling pathway with the pleiotropic PPARgamma coactivator (PGC) (AID 1224821); note: potency is the fitted concentration of half-maximal effect; nearly all actives have a fitted effect of over 50% in size
# Outline: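 Luminescence from One-Glo luciferase reagent (30 min, room temperature) measured after 18 h compound treatment at 37 °C. Cells carry the PGC/ERR reporter and were seeded 6 h prior to dosing.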
# [11] = qHTS assay to identify small molecule agonists of the estrogen related receptor signaling pathway with the pleiotropic PPARgamma coactivator (PGC) (AID 1224823; active = well fitted curve in the direction sought with a large enough effect in the repeat runs; an effect the other way counts as inactive or inconclusive)
# Outline: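 Luminescence from One-Glo reagent (30 min, room temperature) was read after 18 h compound treatment at 37 C of PGC/ERR cells plated 6 h beforehand; compounds delivered in DMSO by pin tool.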
# [12] = qHTS assay to identify small molecule agonists of H2AX (AID 1224845; active = well fitted activation curve with a large enough effect in the signal ratio in the repeat runs, not every such curve was filed as active; the % refers to the signal ratio)
# Outline: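 Wild-type CHO-K1 cells, plated overnight, exposed 3hr at 37C to 15 concentrations (0.76% DMSO final). Lysed, then HTRF anti-pH2AX (S139) cryptate and anti-H2AX-d2 antibodies, 24 hr room temperature; 665/620 nm emission read.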
# [13] = target: Glucocorticoid receptor (Homo sapiens) (UniProt P04150); experiment: qHTS assay to identify small molecule antagonists of the glucocorticoid receptor (GR) signaling pathway (AID 720692; active = well fitted inhibition curve with a large enough effect in the signal ratio in the repeat runs, not every such curve was filed as active; the % refers to the signal ratio)
# Sequence of Glucocorticoid receptor (Homo sapiens) (P04150 whole entry, looked up): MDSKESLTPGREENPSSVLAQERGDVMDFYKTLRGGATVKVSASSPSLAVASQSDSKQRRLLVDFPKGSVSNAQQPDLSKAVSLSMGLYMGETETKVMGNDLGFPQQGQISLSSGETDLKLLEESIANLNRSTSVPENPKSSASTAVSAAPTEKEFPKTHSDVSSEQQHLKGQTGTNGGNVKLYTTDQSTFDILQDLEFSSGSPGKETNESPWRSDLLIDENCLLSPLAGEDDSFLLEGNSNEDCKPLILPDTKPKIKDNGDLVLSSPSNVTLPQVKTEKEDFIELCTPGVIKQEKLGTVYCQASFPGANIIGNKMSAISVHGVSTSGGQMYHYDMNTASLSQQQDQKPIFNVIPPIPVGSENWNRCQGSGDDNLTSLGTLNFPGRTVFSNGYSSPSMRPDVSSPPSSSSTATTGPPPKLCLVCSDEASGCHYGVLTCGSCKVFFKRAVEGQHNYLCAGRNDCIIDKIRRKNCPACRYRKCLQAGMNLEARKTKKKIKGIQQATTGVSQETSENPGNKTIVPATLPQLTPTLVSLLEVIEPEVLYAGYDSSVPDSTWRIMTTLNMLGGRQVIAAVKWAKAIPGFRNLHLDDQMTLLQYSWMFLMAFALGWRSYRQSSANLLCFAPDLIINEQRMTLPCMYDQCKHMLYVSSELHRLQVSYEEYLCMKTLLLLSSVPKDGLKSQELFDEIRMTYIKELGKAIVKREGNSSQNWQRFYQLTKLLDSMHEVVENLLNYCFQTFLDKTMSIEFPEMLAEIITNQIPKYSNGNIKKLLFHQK
# Outline: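 GRE-bla HeLa line, dex-stimulated (5 nM final). Compound exposure 18 h, 37 C. Beta-lactamase FRET read after 2 h RT substrate.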
# [14] = target: Glucocorticoid receptor (Homo sapiens) (UniProt P04150); experiment: qHTS assay to identify small molecule agonists of the glucocorticoid receptor (GR) signaling pathway (AID 720691; active = well fitted activation curve with a large enough effect in the signal ratio in the repeat runs, not every such curve was filed as active; the % refers to the signal ratio)
# Outline: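 A HeLa cervical cancer line expressing GR and a glucocorticoid response element-driven beta-lactamase gene is treated with compounds for 18 h; LiveBLAzer B/G FRET substrate is then applied and fluorescence read.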
# [15] = qHTS assay to identify small molecule antagonists of the estrogen receptor alpha (ER-alpha) signaling pathway using the BG1 cell line in the presence of 0.1 nM 17-beta-estradiol - cell viability counter screen (AID 1259241; active = well fitted curve in the direction sought with a large enough effect in the repeat runs; an effect the other way counts as inactive or inconclusive; note: nearly all actives have a fitted effect of over 40% in size)
# Outline: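 In this screen, hormone-deprived VM7Luc4E2 cells were seeded at 4,000 per well, dosed with compound and 0.1 nM estradiol final, and incubated 22 hr at 37C and 5% CO2; fluorogenic live-cell protease signal reported viability.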
# [16] = qHTS assay to identify small molecule antagonists of the androgen receptor (AR) signaling pathway using the MDA cell line in the presence of 0.5 nM R1881 - cell viability counter screen (AID 1259242; active = well fitted curve in the direction sought with a large enough effect in the repeat runs; an effect the other way counts as inactive or inconclusive; note: nearly all actives have a fitted effect of over 45% in size)
# Outline: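 Human breast carcinoma MDA-kb2 cells, cultured without CO2, receive compounds alongside 0.5 nM (final) R1881 agonist. After 16 hr at 37C, viability is taken as live-cell protease signal.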
structure (smiles),measurement,setting,value
O=Nc1ccc(Nc2ccccc2)cc1,Potency,[1],61.1 µM (active)
same,Potency,[2],9.74 µM (active)
same,Potency,[3],inactive
same,Potency,[4],inactive
same,Potency,[5],inactive
same,Potency,[6],inactive
same,Potency,[7],inactive
CC(C)(C)c1cc(C=C(C#N)C#N)cc(C(C)(C)C)c1O,Potency,[8],0.276 µM (active)
same,Potency,[9],inactive
same,Potency,[10],181 nM (active)
same,Potency,[11],inactive
CC(=O)c1c(O)c(C)c(O)c(Cc2c(O)c3c(c(C(=O)/C=C/c4ccccc4)c2O)OC(C)(C)C=C3)c1O,Potency,[8],10.6 µM (active)
same,Potency,[9],inactive
same,Potency,[11],inactive
C[N+]1(C)[C@@H]2CC(OC(=O)[C@H](CO)c3ccccc3)C[C@H]1[C@@H]1O[C@@H]12 (stereo not given in full),Potency,[4],inactive
same,Potency,[5],inactive
same,Potency,[6],inactive
same,Potency,[7],inactive
CN1[C@@H]2CC[C@@H]1CC(OC(=O)C(CO)c1ccccc1)C2 (stereo not given in full),Potency,[12],inactive
Cc1cccc(C)c1,Potency,[13],inactive
same,Potency,[2],inactive
same,Potency,[12],inactive
same,Potency,[3],inactive
same,Potency,[5],inactive
same,Potency,[6],inactive
same,Potency,[7],inactive
CCn1cnc2c(Nc3cccc(Cl)c3)nc(N[C@@H]3CCCC[C@@H]3N)nc21,Potency,[8],inactive
same,Potency,[11],inactive
O=C(O)/C=C/C(=O)O,Potency,[1],inactive
same,Potency,[14],inactive
same,Potency,[13],inactive
same,Potency,[2],inactive
same,Potency,[15],inactive
same,Potency,[16],inactive
same,Potency,[4],inactive
same,Potency,[5],inactive
same,Potency,[6],inactive
same,Potency,[7],inactive
CCC1C(=O)OCC1Cc1cncn1C (stereo not given),Potency,[2],inactive
same,Potency,[4],inactive
same,Potency,[5],inactive
same,Potency,[6],inactive
same,Potency,[7],inactive
NC(=Nc1ccccc1)Nc1ccccc1,Potency,[1],inactive
same,Potency,[2],12.2 µM (active)
same,Potency,[3],inactive
same,Potency,[4],63.3 µM (active) and inactive
same,Potency,[5],inactive
same,Potency,[6],inactive
same,Potency,[7],inactive
CCCCCCCCCc1ccc(OCCOCCO)cc1,Potency,[12],inactive
same,Potency,[4],inactive
same,Potency,[5],inactive
same,Potency,[6],inactive
same,Potency,[7],inactive
